Bioassay records (PubChem)
KB-3-1 cytotox: kills parental KB-3-1 adenocarcinoma cells. 1.4% of 400,000 active. Potency, µM (highest dose often 46.1 µM), usual class: cytotoxic. KB-3-1 viability, CellTiter-Glo ATP luminescence, 72 h. AID 1347075; further: nearly all actives have a fitted effect of over 60% in size
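Cytotoxicity in the drug-sensitive parental line KB-3-1 was scored as loss of CellTiter-Glo luminescence following 72 h incubation with compound. Values come from curve fitting of normalized concentration-response data.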
HT1080NT lethal: kills 2HG-producing HT-1080-NT fibrosarcoma cells. HT-1080-NT fibrosarcoma viability, CellTiter-Glo ATP luminescence, 48 h. Potency, µM (series often up to 46.1 µM), for inactives: top-dose activity, negative = less viability, actives largely listed as cytotoxic. 1.6% of 360,000 active;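 further: NT is the 2HG producing partner of a matched IDH1 knockdown line; 0% = DMSO-treated cells and -100% = media-only wells without cells; nearly all actives have a fitted effect of over 55% in size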
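A 48-hour cytotoxicity screen used HT-1080-NT cells plated 2 hours before compound delivery. ATP-based CellTiter-Glo luminescence measured viability, normalized to DMSO and no-cell controls.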
KB-V1 MDR tox: kills drug-selected multidrug resistant KB-V1 cells; KB-V1 MDR cells viability, CellTiter-Glo, 72 h; Potency, µM (top dose mostly 46.1 µM), most hits filed as cytotoxic; 3.4% of 400,000 active; AID 1347076; further: nearly all actives have a fitted effect of over 60% in size
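Cytotoxicity toward P-gp-expressing KB-V1 cells was determined as loss of CellTiter-Glo luminescence after 72 h at 37 degrees C. Compounds were tested in quantitative HTS format across a concentration range, with curves fitted to normalized data.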
HT1080 IDH1KD tx: kills HT-1080 cells with IDH1 knockdown | HT-1080 IDH1 knockdown viability, ATP luminescence, 48 h | Potency, µM (top dose mostly 46.1 µM), inactives show at the top dose activity, negative = toxicity, hits mostly cytotoxic | 2% of 360,000 active;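 further: 0% = DMSO wells and -100% = cell-free medium wells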
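Using the IDH1-knockdown HT-1080 line run in the same batch and compound series as the NT line, viability after 48 h at 37 °C was determined by CellTiter-Glo luminescence and expressed as % activity.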
The depositor's hits bear a star; i = inactive; ? = inconclusive; nt = no result shown. This is a sample that favours compounds with a hit; in the whole collection about 5.7% have one here. The call rests on the fitted dose curve; in most records, active means well fitted curve in the direction sought with a large enough effect; inconclusive means small, poorly fitted or top-dose-only effect, or another doubt; inactive means no such curve, though single readings can be large; an effect the other way counts as inactive or inconclusive. Unless noted, on the % scale 0 is the no-effect control and ±100 the full control effect; potency means the concentration at half of the fitted maximal effect.

SMILES	KB-3-1 cytotox	HT1080NT lethal	KB-V1 MDR tox	HT1080 IDH1KD tx
COc1ccc(Cn2c(C(=O)O)c(CNCc3cccs3)c3ccc(C)cc32)cc1	?	nt	i	nt
Cc1cc(Cl)ccc1NS(=O)(=O)c1c(C(=O)N2CCCCCC2)c(C)n(C)c1C	i	nt	i	nt
C=CCn1c(SCc2nc3sc4c(c3c(=O)[nH]2)CCCC4)nc2ccccc2c1=O	i	3.9%	2.06µM*	0.8%
O=C(Nc1ccc(C(F)(F)F)cc1)C1CCCN(S(=O)(=O)c2cccc3cccnc23)C1 (stereo not drawn)	i	nt	i	nt
CN1CCCCC1CCN1c2ccccc2Sc2ccc(S(C)=O)cc21 (stereo not drawn)	i	?	?	?
Cc1ccc(-n2ncc3c(NCCC4=CCCCC4)ncnc32)cc1C	i	nt	i	nt
CCn1c(C)cc(C(=O)COC(=O)c2ccccc2[N+](=O)[O-])c1C	i	-1.6%	25.9µM*	2.8%
CC(=O)Nc1ccc(S(=O)(=O)NCCc2ccc(F)cc2)cc1	i	-1.4%	23.1µM*	-5.0%
COc1ccc2c(c1OC)OCC2C (stereo not drawn)	?	3.2%	14.6µM*	8.5%
Cc1ccc(C)c(Nc2nc3nonc3nc2N2CCOCC2)c1	i	0.1%	?	10.6%
CNC(=O)CSc1nc2ccccc2c(=O)n1-c1cc(OC)ccc1OC	i	-4.9%	i	6.8%
CCN(Cc1ccccc1)S(=O)(=O)c1cc(C(=O)NC2CCCCCC2)ccc1OC	?	-5.5%	?	-0.7%
Cc1ccc(Cn2c(C(=O)NCCCN3CCOCC3)cc3sccc32)cc1	i	15.8µM*	4.61µM*	?
CCCc1cc(=O)n2nc(N3CCC(C(=O)N4CCN(c5ccc(OC)cc5)CC4)CC3)sc2n1	i	?	i	13µM*
COc1ccc(OC)c(Nc2nc3ccccc3nc2-n2nc(C)cc2C)c1	i	nt	i	nt
COc1ccc(NC(=O)C2CCC(CNS(=O)(=O)c3cccc4nsnc34)CC2)cc1OC (stereo not drawn)	i	nt	i	nt
Cc1sc(N)nc1-c1cccc([N+](=O)[O-])c1	i	nt	i	nt
COc1ccc(C(CCNCc2ccc(OC(C)C)cc2)C(C)C)cc1 (stereo not drawn)	i	?	14.6µM*	?
Cn1nnnc1Sc1ncnc2scc(-c3ccc(C(F)(F)F)cc3)c12	?	nt	18.4µM*	nt
CC(=O)c1ccc2c(c1)C1C=CCC1C(c1cc3c(cc1Br)OCO3)N2 (stereo not drawn)	5.8µM*	5.8µM*	6.51µM*	3.66µM*
O=C(Nc1ccccc1)NN(C(=O)CCl)c1ccccc1	23.1µM*	7.31µM*	?	4.61µM*
CC1CCC2(CC1)NC(=S)N(c1ccccc1)N2 (stereo not drawn)	i	?	i	18.4µM*
CC1=C(C)/C(=N/OC(=O)c2cccc([N+](=O)[O-])c2)C=CC1=O	i	?	i	18.4µM*
Cc1cc(=O)n2nc(N3CCC(C(=O)N4CCN(c5ccccc5)CC4)CC3)sc2n1	i	-10.5%	i	-3.7%
CN(C)Cc1cc(C(F)(F)F)ccc1C(O)(c1ccccc1)c1ccccc1	?	-15.0%	20.6µM*	-1.9%
SMILES	KB-3-1 cytotox	HT1080NT lethal	KB-V1 MDR tox	HT1080 IDH1KD tx
COc1ccccc1C(c1nnnn1C(C)(C)C)N1CCCc2ccccc21 (stereo not drawn)	?	-2.2%	23.1µM*	9.8%
C=CCc1c(C)nc(C)nc1N/N=C/c1ccccc1O	i	6.3%	7.31µM*	-23.4%
CCN(CC)S(=O)(=O)c1ccc2c(c1)N(CC(=O)N1CCN(c3cccc(OC)c3)CC1)C(=O)CO2	i	nt	i	nt
COc1cc2ccccc2cc1C(=O)OCC(=O)Nc1ccc(Br)cc1	i	nt	i	nt
CCC(O)(CC)C(=O)NN(C(=O)CCl)c1ccccc1	?	0.1%	i	?
CCc1ccc(NC(=O)CCn2cnc3ccccc3c2=O)cc1	i	nt	i	nt
O=C1C2C3C=CC(C3=C(c3ccccc3)c3ccccc3)C2C(=O)N1CCO (stereo not drawn)	i	8.1%	20.6µM*	0.4%
CC[C@H](C)[C@H](NC(=O)OCc1ccccc1)C(=O)Nc1ccc(NC(C)=O)cc1	i	0.4%	i	8.9%
CCOC(=O)Nc1sc2nc(C)cc(C)c2c1-n1cccc1	?	-26.1%	18.4µM*	-29.2%
O=C1C2C3C=CC(C3=C(c3ccccc3)c3ccccc3)C2C(=O)N1Cc1ccccc1 (stereo not drawn)	?	-14.4%	23.1µM*	?
COc1ccccc1CNC(=O)c1ccc(N2CCCC2)c(NC(=O)NCc2ccccc2)c1	i	nt	i	nt
Cc1cc(C(=O)NNC(=S)NCc2ccco2)n(C)n1	i	0.3%	i	4.1%
CN(Cc1ccccc1)C(=O)c1cccnc1	i	13.1%	i	12.3%
O=C(NCCC1=CCCCC1)C1CCC(CNc2nc(=S)[nH]c3ccccc23)CC1 (stereo not drawn)	?	-1.7%	20.6µM*	-8.5%
CCN(Cc1ccccc1)C(=O)Cn1c(=O)n(-c2ccc(F)c(Cl)c2)c(=O)c2sc3ccccc3c21	i	nt	?	nt
CC(C)(C)NC(=S)Nc1ccc(Nc2ccccc2)cc1	?	5.62µM*	16.4µM*	6.31µM*
CC(C)c1ccc(CNc2nc(-c3ccco3)nn2C(=O)c2ccc([N+](=O)[O-])cc2)cc1	i	nt	i	nt
CCOc1ccc(NC(=O)N2CCC(N3CCCCC3)CC2)cc1	i	nt	i	nt
CCCN(CC(=O)Nc1ccccc1OC)C(=O)C1CCCC1	i	-2.6%	?	-1.2%
CCOc1ccccc1NC(=O)CN1C(=O)C2(SCC(=O)N2c2ccc(C)cc2)c2ccccc21 (stereo not drawn)	?	nt	i	nt
COc1ccc(C(c2nnnn2Cc2ccccc2)N2CCN(C(=O)c3ccco3)CC2)cc1 (stereo not drawn)	i	4.4%	i	-1.5%
Cc1cs/c(=N\N=C\c2ccccc2)n1Cc1ccco1	?	0.2%	16.4µM*	2.1%
O=C(NCc1ccccc1)C(c1ccccc1)N(Cc1cccs1)C(=O)c1cnccn1 (stereo not drawn)	i	-13.2%	23.1µM*	-4.5%
Cc1ccc(S(=O)(=O)N2CCCc3cc(NC(=O)c4ccccc4Cl)ccc32)cc1	i	nt	i	nt
CCCCn1c(SCC(N)=O)nc2c(sc3ccccc32)c1=O	i	22.4µM*	i	-9.5%
SMILES	KB-3-1 cytotox	HT1080NT lethal	KB-V1 MDR tox	HT1080 IDH1KD tx
CCOC(=O)N1CCN(C(=O)CCCCCn2c(=S)[nH]c3cc4c(cc3c2=O)OCO4)CC1	i	28.4%	i	?
CCOc1ccc(C(=O)Nc2cc(-c3nc4ccccc4[nH]3)ccc2Cl)cc1[N+](=O)[O-]	i	?	?	18.4µM*
Cc1cc(=O)[nH]c(N=N/C(=N/Nc2ccccc2C)c2ccccc2)n1	4.61µM*	?	i	?
CC(C)N(C(=S)Nc1cc(S(=O)(=O)N2CCOCC2)ccc1Cl)c1ccccc1	i	-1.6%	i	1.5%
Cc1nnc2n(-c3ccccc3)c(=O)c3c4c(sc3n12)CC(C)CC4 (stereo not drawn)	i	4.4%	8.2µM*	-1.5%
CCN(CC)CCCNc1nc2ccccc2c2nc(-c3ccncc3)nn12	18.4µM*	?	?	16.4µM*
Cn1c(=O)oc2cc(S(=O)(=O)NC(Cc3ccccc3)C(=O)Nc3ccc(F)cc3)ccc21 (stereo not drawn)	i	nt	i	nt
